Experimental data reported in publication PMC8384837, “Expanding the binding specificity for RNA recognition by a PUF domain”.

Legend:
Assay in all cases: yeast three-hybrid, YBZ-1, SC-Leu-His + 0.5 mM 3-AT, 4 days
Details in all cases: tags: N-Gal4 AD-HA kept; label: inside an RPR1-promoter hybrid RNA with tandem MS2 sites; ssRNA
PUM1 PUF domain R3-GCD = PUM1 PUF domain R3-GCD (Homo sapiens, UniProt Q14671 828-1176, C935G;R936C;Q939D)
Summary of the method: (§1)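 The interaction score is the log change in variant frequency from input to selection. Scores were computed in log2 with a pseudocount of 1 for absent variants, using Illumina sequencing of PCR-amplified repeat regions. The input came from four days on SC-Leu and the selection from four days on SC-Leu-His + 0.5 mM 3-AT. The cells were strain YBZ-1 (LexA–MS2 coat fusion, HIS3 reporter) co-expressing Pumilio-1 PUF domain libraries and matching RNA elements from a centromeric plasmid.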

PUM1 PUF domain R3-VRE = PUM1 PUF domain R3-VRE (Homo sapiens, UniProt Q14671 828-1176, C935V;Q939E)
Chain of PUM1 PUF domain R3-VRE (Q14671 828-1176 C935V/Q939E): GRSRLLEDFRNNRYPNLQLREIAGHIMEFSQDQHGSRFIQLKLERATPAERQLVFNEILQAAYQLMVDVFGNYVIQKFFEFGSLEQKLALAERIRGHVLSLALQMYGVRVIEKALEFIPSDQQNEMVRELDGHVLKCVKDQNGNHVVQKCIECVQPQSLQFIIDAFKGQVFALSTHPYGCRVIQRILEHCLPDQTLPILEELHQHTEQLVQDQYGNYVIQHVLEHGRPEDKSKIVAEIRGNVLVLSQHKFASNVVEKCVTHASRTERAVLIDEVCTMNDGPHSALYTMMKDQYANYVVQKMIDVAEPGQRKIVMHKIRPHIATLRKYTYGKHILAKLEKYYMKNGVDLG
Summary of the method: as §1

PUM1 PUF domain R3-LWM = PUM1 PUF domain R3-LWM (Homo sapiens, UniProt Q14671 828-1176, C935L;R936W;Q939M)
Chain of PUM1 PUF domain R3-LWM (Q14671 828-1176 C935L/R936W/Q939M): as the sequence (Q14671 828-1176 C935V/Q939E) above, with V108L, R109W, E112M counted along it
Summary of the method: as §1

PUM1 PUF domain R8-PWV = PUM1 PUF domain R8-PWV (Homo sapiens, UniProt Q14671 828-1176, N1122P;Y1123W;Q1126V)
Chain of PUM1 PUF domain R8-PWV (Q14671 828-1176 N1122P/Y1123W/Q1126V): as the sequence (Q14671 828-1176 C935V/Q939E) above, with V108C, E112Q, N295P, Y296W, Q299V counted along it
Summary of the method: as §1

PUM1 PUF domain R5-GRL = PUM1 PUF domain R5-GRL (Homo sapiens, UniProt Q14671 828-1176, C1007G;Q1011L)
Chain of PUM1 PUF domain R5-GRL (Q14671 828-1176 C1007G/Q1011L): as the sequence (Q14671 828-1176 C935V/Q939E) above, with V108C, E112Q, C180G, Q184L counted along it
Summary of the method: as §1

PUM1 PUF domain R4-TRA = PUM1 PUF domain R4-TRA (Homo sapiens, UniProt Q14671 828-1176, N971T;H972R;Q975A)
Chain of PUM1 PUF domain R4-TRA (Q14671 828-1176 N971T/H972R/Q975A): as the sequence (Q14671 828-1176 C935V/Q939E) above, with V108C, E112Q, N144T, H145R, Q148A counted along it
Summary of the method: as §1

PUM1 PUF domain R1-RWV = PUM1 PUF domain R1-RWV (Homo sapiens, UniProt Q14671 828-1176, S863R;R864W;Q867V)
Chain of PUM1 PUF domain R1-RWV (Q14671 828-1176 S863R/R864W/Q867V): as the sequence (Q14671 828-1176 C935V/Q939E) above, with S36R, R37W, Q40V, V108C, E112Q counted along it
Summary of the method: as §1

PUM1 PUF domain R1-KRV = PUM1 PUF domain R1-KRV (Homo sapiens, UniProt Q14671 828-1176, S863K;Q867V)
Chain of PUM1 PUF domain R1-KRV (Q14671 828-1176 S863K/Q867V): as the sequence (Q14671 828-1176 C935V/Q939E) above, with S36K, Q40V, V108C, E112Q counted along it
Summary of the method: as §1

PUM1 PUF domain R4-LHR = PUM1 PUF domain R4-LHR (Homo sapiens, UniProt Q14671 828-1176, N971L;Q975R)
Chain of PUM1 PUF domain R4-LHR (Q14671 828-1176 N971L/Q975R): as the sequence (Q14671 828-1176 C935V/Q939E) above, with V108C, E112Q, N144L, Q148R counted along it
Summary of the method: as §1

PUM1 PUF domain R4-PWA = PUM1 PUF domain R4-PWA (Homo sapiens, UniProt Q14671 828-1176, N971P;H972W;Q975A)
Chain of PUM1 PUF domain R4-PWA (Q14671 828-1176 N971P/H972W/Q975A): as the sequence (Q14671 828-1176 C935V/Q939E) above, with V108C, E112Q, N144P, H145W, Q148A counted along it
Summary of the method: as §1

Chain of PUM1 PUF domain R3-GCD (Q14671 828-1176 C935G/R936C/Q939D): as the sequence (Q14671 828-1176 C935V/Q939E) above, with V108G, R109C, E112D counted along it

## GGCUAGAACUAGUGGAUCCCCCGGCGCCCGGCGGCUCGAGCCCGGGUAAGUGUAAGUAGUCUGCAUGCCGCCGGGCGCCAUGCCUGCAGGUCGACUCUAGAAAACAUG
PUM1 PUF domain R3-GCD
  binding signal: 3.94 log2 enrichment (interaction score)
PUM1 PUF domain R3-VRE
  binding signal: 4.15 log2 enrichment (interaction score)
PUM1 PUF domain R3-LWM
  binding signal: 5.54 log2 enrichment (interaction score)

## GGCUAGAACUAGUGGAUCCCCCGGCGCCCGGCGGCUCGAGCCCGGGUAAGUGUAAAUAGUCUGCAUGCCGCCGGGCGCCAUGCCUGCAGGUCGACUCUAGAAAACAUG
PUM1 PUF domain R8-PWV
  binding signal: 3.54 log2 enrichment (interaction score)
PUM1 PUF domain R3-VRE
  binding signal: 3.18 log2 enrichment (interaction score)
PUM1 PUF domain R5-GRL
  binding signal: 3.74 log2 enrichment (interaction score)
PUM1 PUF domain R4-TRA
  binding signal: 3.73 log2 enrichment (interaction score)

## GGCUAGAACUAGUGGAUCCCCCGGCGCCCGGCGGCUCGAGCCCGGGUAAGUGUAAUUAGUCUGCAUGCCGCCGGGCGCCAUGCCUGCAGGUCGACUCUAGAAAACAUG
PUM1 PUF domain R3-LWM
  binding signal: 4.35 log2 enrichment (interaction score)

## GGCUAGAACUAGUGGAUCCCCCGGCGCCCGGCGGCUCGAGCCCGGGUAAGUGUGAAUAGUCUGCAUGCCGCCGGGCGCCAUGCCUGCAGGUCGACUCUAGAAAACAUG
PUM1 PUF domain R5-GRL
  binding signal: 1.44 log2 enrichment (interaction score)

## GGCUAGAACUAGUGGAUCCCCCGGCGCCCGGCGGCUCGAGCCCGGGUAAGCGUAAAUAGUCUGCAUGCCGCCGGGCGCCAUGCCUGCAGGUCGACUCUAGAAAACAUG
PUM1 PUF domain R8-PWV
  binding signal: 2.69 log2 enrichment (interaction score)

## GGCUAGAACUAGUGGAUCCCCCGGCGCCCGGCGGCUCGAGCCCGGGUAAGUGUACAUAGUCUGCAUGCCGCCGGGCGCCAUGCCUGCAGGUCGACUCUAGAAAACAUG
PUM1 PUF domain R4-TRA
  binding signal: 0.18 log2 enrichment (interaction score)

## GGCUAGAACUAGUGGAUCCCCCGGCGCCCGGCGGCUCGAGCCCGGGUAAGUGUAAAUUGUCUGCAUGCCGCCGGGCGCCAUGCCUGCAGGUCGACUCUAGAAAACAUG
PUM1 PUF domain R1-RWV
  binding signal: 2.59 log2 enrichment (interaction score)
PUM1 PUF domain R1-KRV
  binding signal: 6.82 log2 enrichment (interaction score)

## GGCUAGAACUAGUGGAUCCCCCGGCGCCCGGCGGCUCGAGCCCGGGUAAGUGUAUAUAGUCUGCAUGCCGCCGGGCGCCAUGCCUGCAGGUCGACUCUAGAAAACAUG
PUM1 PUF domain R4-LHR
  binding signal: 4.01 log2 enrichment (interaction score)
PUM1 PUF domain R4-PWA
  binding signal: 5.17 log2 enrichment (interaction score)

## GGCUAGAACUAGUGGAUCCCCCGGCGCCCGGCGGCUCGAGCCCGGGUAAGUGUAAAUCGUCUGCAUGCCGCCGGGCGCCAUGCCUGCAGGUCGACUCUAGAAAACAUG
PUM1 PUF domain R1-RWV
  binding signal: 3.55 log2 enrichment (interaction score)
PUM1 PUF domain R1-KRV
  binding signal: 3.51 log2 enrichment (interaction score)

## GGCUAGAACUAGUGGAUCCCCCGGCGCCCGGCGGCUCGAGCCCGGGUAAGUGUUAAUAGUCUGCAUGCCGCCGGGCGCCAUGCCUGCAGGUCGACUCUAGAAAACAUG
PUM1 PUF domain R5-GRL
  binding signal: 2.5 log2 enrichment (interaction score)
